Compounds without any hit were thinned out: in the full panel of roughly 83,000, 20% have a hit.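 Cells were grown in 96-well plates and exposed to the test compound at a single concentration for 48 hours; results are reported as percent growth, with values below 10 considered active.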 Active and inactive are the calls of the source.
Assays:
Experiment in all cases: NCI-60 one-dose screen, 48 h (100 = growth as untreated, 0 = no growth, -100 = all killed)
Details in all cases: 10 µM unless noted
SK-MEL-2 melanoma = test system: SK-MEL-2 melanoma
EKVX NSCLC = test system: EKVX NSCLC
SN12C renal = test system: SN12C renal
UO-31 renal = test system: UO-31 renal
TK-10 renal = test system: TK-10 renal
ACHN renal = test system: ACHN renal
CAKI-1 renal = test system: CAKI-1 renal
A498 renal = test system: A498 renal
CCRF-CEM leukemia = test system: CCRF-CEM leukemia
MOLT-4 leukemia = test system: MOLT-4 leukemia
SR leukemia = test system: SR leukemia
RPMI-8226 leukemia = test system: RPMI-8226 leukemia
OVCAR-8 ovarian = test system: OVCAR-8 ovarian
OVCAR-5 ovarian = test system: OVCAR-5 ovarian
OVCAR-4 ovarian = test system: OVCAR-4 ovarian
SK-OV-3 ovarian = test system: SK-OV-3 ovarian
IGROV1 ovarian = test system: IGROV1 ovarian
OVCAR-3 ovarian = test system: OVCAR-3 ovarian
HS 578T breast = test system: HS 578T breast
NCI/ADR-RES ovarian = test system: NCI/ADR-RES ovarian

Measured: growth

C/C=C(\C)C(=O)N[C@H]1C(O)C[C@]2(C)C3CC[C@@]4(C)C(CC[C@@H]4C(C)N(C)C)C3CCC2C1O (stereo not given in full)
active: UO-31 renal -0.798% | SR leukemia -30.4% | RPMI-8226 leukemia -12.3%
inactive: SK-MEL-2 melanoma 117% | EKVX NSCLC 66% | SN12C renal 68.1% | TK-10 renal 109% | ACHN renal 60.4% | CAKI-1 renal 80.3% | A498 renal 92.9% | CCRF-CEM leukemia 14.6% | MOLT-4 leukemia 17% | OVCAR-8 ovarian 84.2% | OVCAR-5 ovarian 95% | OVCAR-4 ovarian 24.2% | SK-OV-3 ovarian 87.7% | IGROV1 ovarian 66% | OVCAR-3 ovarian 33.5% | HS 578T breast 71.5% | NCI/ADR-RES ovarian 81.3%

CCc1ccc(CCC(=O)Nc2ncc(Cc3ccccc3)s2)o1
active: OVCAR-3 ovarian -11.2% | HS 578T breast 9.99%
inactive: SK-MEL-2 melanoma 44.4% | EKVX NSCLC 36.1% | SN12C renal 42.3% | UO-31 renal 40.3% | TK-10 renal 63.1% | ACHN renal 44.4% | CAKI-1 renal 33.3% | A498 renal 22.9% | CCRF-CEM leukemia 19% | MOLT-4 leukemia 22.2% | SR leukemia 22.6% | RPMI-8226 leukemia 29.4% | OVCAR-8 ovarian 28.4% | OVCAR-5 ovarian 38.9% | OVCAR-4 ovarian 61.5% | SK-OV-3 ovarian 34.4% | IGROV1 ovarian 35.6% | NCI/ADR-RES ovarian 12.7%

COc1ccc(Cn2cc3c(c2-c2ccccc2)CCc2cnoc2-3)cc1
inactive: SK-MEL-2 melanoma 64.6% | EKVX NSCLC 44.1% | SN12C renal 37.3% | UO-31 renal 36.5% | TK-10 renal 91.9% | ACHN renal 46.6% | CAKI-1 renal 34% | A498 renal 33.3% | MOLT-4 leukemia 25.5% | SR leukemia 29.9% | OVCAR-8 ovarian 19.9% | OVCAR-5 ovarian 26% | OVCAR-4 ovarian 54.7% | SK-OV-3 ovarian 21.9% | IGROV1 ovarian 21.7%
active: CCRF-CEM leukemia 8.41% | RPMI-8226 leukemia -25.3% | OVCAR-3 ovarian -11.5% | HS 578T breast 9.15% | NCI/ADR-RES ovarian 4.47%

COc1cc(-c2nc3sccn3c2-c2ccnc(NCCNS(=O)(=O)c3ccc(Cl)cc3)n2)ccc1F
inactive: SK-MEL-2 melanoma 12.6% | EKVX NSCLC 48.8% | SN12C renal 37.4% | TK-10 renal 55.1% | ACHN renal 20.4% | CAKI-1 renal 19.6% | A498 renal 52.8% | SR leukemia 34.5% | OVCAR-8 ovarian 12.3% | OVCAR-5 ovarian 112% | OVCAR-4 ovarian 21.3% | SK-OV-3 ovarian 54.4% | IGROV1 ovarian 41.8% | OVCAR-3 ovarian 43.1% | HS 578T breast 49.5% | NCI/ADR-RES ovarian 13.7%
active: UO-31 renal 6.85% | CCRF-CEM leukemia 6.78% | MOLT-4 leukemia -3.87% | RPMI-8226 leukemia -18.9%

COc1cccc(/C=C/C(=O)c2cccc(Nc3nc(Nc4ccccc4)nc(Nc4ccccc4)n3)c2)c1
active: RPMI-8226 leukemia -55.2%
inactive: SK-MEL-2 melanoma 57.9% | EKVX NSCLC 78.6% | SN12C renal 106% | UO-31 renal 56.9% | TK-10 renal 77.5% | ACHN renal 86% | CAKI-1 renal 84.4% | A498 renal 94.7% | CCRF-CEM leukemia 43.8% | MOLT-4 leukemia 58.8% | SR leukemia 42.4% | OVCAR-8 ovarian 77.7% | OVCAR-5 ovarian 89% | OVCAR-4 ovarian 84.1% | SK-OV-3 ovarian 101% | IGROV1 ovarian 77.5% | OVCAR-3 ovarian 76.6% | HS 578T breast 81.5% | NCI/ADR-RES ovarian 83.4%

Cc1ccc(-c2nc(/C=C3/C(=O)Nc4ccc(F)cc43)c3ccccn23)cc1
inactive: SK-MEL-2 melanoma 31.9% | EKVX NSCLC 87.2% | SN12C renal 88.2% | UO-31 renal 70.2% | TK-10 renal 89.2% | CAKI-1 renal 60.5% | A498 renal 97.7% | CCRF-CEM leukemia 77.4% | MOLT-4 leukemia 77.7% | SR leukemia 58% | RPMI-8226 leukemia 89.7% | OVCAR-8 ovarian 69.6% | OVCAR-5 ovarian 69.2% | OVCAR-4 ovarian 63.4% | SK-OV-3 ovarian 98% | IGROV1 ovarian 55% | OVCAR-3 ovarian 110% | HS 578T breast 99.2% | NCI/ADR-RES ovarian 85.3%
active: ACHN renal -3.57%

C#CCOc1cccc(-c2ncnc3cc(NC(=O)C=C)ccc23)c1
active: CCRF-CEM leukemia 8.7% | SR leukemia 5.05%
inactive: SK-MEL-2 melanoma 46.7% | EKVX NSCLC 72.2% | SN12C renal 15% | UO-31 renal 15% | TK-10 renal 13.8% | ACHN renal 25.5% | CAKI-1 renal 15.9% | A498 renal 44.5% | MOLT-4 leukemia 30.8% | RPMI-8226 leukemia 21.1% | OVCAR-8 ovarian 38.3% | OVCAR-5 ovarian 38.5% | OVCAR-4 ovarian 70.9% | SK-OV-3 ovarian 79.9% | IGROV1 ovarian 33.5% | OVCAR-3 ovarian 28.6% | HS 578T breast 24.6% | NCI/ADR-RES ovarian 53.5%

Nc1nc(N)c2c(n1)NC(c1ccc(Cl)cc1)C1CCc3ccccc3C1=N2 (stereo not given)
inactive: SK-MEL-2 melanoma 102% | EKVX NSCLC 35.8% | SN12C renal 65.9% | UO-31 renal 55.8% | TK-10 renal 49.2% | ACHN renal 52.7% | CAKI-1 renal 37% | A498 renal 69.5% | CCRF-CEM leukemia 51.5% | MOLT-4 leukemia 22.5% | SR leukemia 33.1% | RPMI-8226 leukemia 41.9% | OVCAR-8 ovarian 70.7% | OVCAR-5 ovarian 103% | OVCAR-4 ovarian 39.2% | SK-OV-3 ovarian 66.8% | IGROV1 ovarian 77.2% | OVCAR-3 ovarian 40.5% | HS 578T breast 80.9% | NCI/ADR-RES ovarian 52.5%
